From PubChem
Most compounds without a hit are left out; they make up all but 0.28% or so of the library.
mcGAS lum = blocks mouse cGAS activity; AID 1259399; 160,000 tested, 0.15% active; recombinant cGAS, Kinase-Glo ATP depletion luminescence; inhibition, % at 12.5 µM; Q8C6L5;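 also: 0% = negative control wells and 100% = reference inhibitor with no enzyme activity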
Target sequence (Q8C6L5 whole entry, looked up): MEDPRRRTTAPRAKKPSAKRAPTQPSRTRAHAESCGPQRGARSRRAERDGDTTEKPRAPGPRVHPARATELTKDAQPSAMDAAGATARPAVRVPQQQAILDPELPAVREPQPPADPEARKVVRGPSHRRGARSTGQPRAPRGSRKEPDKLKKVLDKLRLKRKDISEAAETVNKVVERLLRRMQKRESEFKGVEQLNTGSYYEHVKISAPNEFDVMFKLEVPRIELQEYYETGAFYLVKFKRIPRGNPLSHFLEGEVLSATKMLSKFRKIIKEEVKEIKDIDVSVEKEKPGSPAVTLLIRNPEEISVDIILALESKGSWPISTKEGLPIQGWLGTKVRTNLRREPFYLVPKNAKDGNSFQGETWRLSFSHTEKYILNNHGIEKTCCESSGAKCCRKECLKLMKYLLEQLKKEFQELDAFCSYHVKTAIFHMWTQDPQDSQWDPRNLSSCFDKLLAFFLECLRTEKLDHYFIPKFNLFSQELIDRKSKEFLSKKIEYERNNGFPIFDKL
hcGAS lum = blocks human cGAS activity; 290,000 tested, 0.081% active; inhibition, % at 12.5 µM; Q8N884; recombinant h-cGAS, ATP depletion, Kinase-Glo luminescence;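 also: 0% = vehicle reaction and 100% = reaction without DNA for no activity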
NPYLR7 agonist = mosquito NPYLR7 agonism. 270,000 tested, 0.15% active. HEK293T NPYLR7/Galpha15, GCaMP6s calcium fluorescence. AID 1259423. activation, % at 10 µM; in the data active = activation above about 40%;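 also: 0% = vehicle and 100% = reference agonist at the receptor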
* = called active by the depositor; . = not tested or not shown; ! = a repeat was not active. Rule as the data show it, unless noted: active = inhibition above about 40%; inactive = the rest.

SMILES | mcGAS lum | hcGAS lum | NPYLR7 agonist
O=C(CSc1nc(-c2ccccc2)c(NC(=O)C2CCCC2)s1)NC1CC1 | -10 | -3 | -9
Cc1nnc(SCC(=O)Nc2cccc(-c3nc4ccccc4s3)c2)s1 | -5 | -5 | -1
CCOC(=O)C1CCCN(c2nc3nonc3nc2N2CCSCC2)C1 (stereo unspecified) | -3 | -9 | 45*!
Cn1nnnc1SCc1csc(-c2c(F)cccc2F)n1 | -6 | -6 | 15
Cc1sc(-n2c(C)ccc2C)c(C(=O)O)c1C | 2 | 0 | 7
O=C(CN1CCOCC1)N1N=C(c2ccc(Br)cc2)CC1c1nc2ccccc2[nH]1 (stereo unspecified) | -5 | -5 | 9
N#CC1C(=N)Oc2cc(O)ccc2C1c1ccc(Cl)cc1Cl (stereo unspecified) | . | -5 | 96*
O=C(Oc1cc(OC(=O)c2ccccc2)c2c(c1)O[C@H](c1ccc(OC(=O)c3ccccc3)c(OC(=O)c3ccccc3)c1)[C@@H](OC(=O)c1ccccc1)C2)c1ccccc1 | . | -6 | -6
O=C(O)CSc1nc2c(cnn2CCO)c(=O)[nH]1 | . | -4 | 5
O=c1[nH]c2ccccc2n2c(=S)[nH]nc12 | 52* | 38 | 0
N#Cc1c(-c2ccc3c(c2)OCO3)nc(N2CCCCC2)[nH]c1=O | . | 7 | -2
CC(C)NC(=O)NCc1ccc(C(=O)OCC(=O)N2CCOC(C)C2)cc1 (stereo unspecified) | . | 4 | -1
O=C(CCN(CCc1ccccc1)c1nc(-c2ccc(Cl)cc2)nc2ccccc12)NCc1ccccc1 | -4 | -10 | 17
O=C(C1=C(O)c2ccccc2S(=O)(=O)N1)c1ccc(Cl)s1 | . | 41* | 5
CCc1noc(-c2ccc(CCNC(=O)N3CCC3)cc2)n1 | . | -15 | 7
COc1ccc(Br)cc1C1C(C#N)C(=N)SC(=N)C1C#N (stereo unspecified) | 17 | 4 | 4
CCCCNC(=O)CCCCCNC(N)=O | . | -3 | 55*
Cc1nn(CC(=O)Nc2sc(C)c(C)c2C(N)=O)c(C)c1[N+](=O)[O-] | . | -3 | -1
COc1cccc2c1C(=O)c1c(O)c3c(c(O)c1C2=O)C[C@@](O)(C(C)=O)C[C@@H]3OC1CC(N)C(O)C(C)O1 (stereo partly specified) | . | 61* | -3
Cc1ccc2oc(-c3ccc(N)cc3)nc2c1 | -5 | -2 | -5
Nc1c(S(=O)(=O)O)cc(Nc2ccc(Nc3nc(Cl)nc(Nc4ccc(S(=O)(=O)O)cc4)n3)c(S(=O)(=O)O)c2)c2c1C(=O)c1ccccc1C2=O | 67* | 35 | 0
O=C(OCN1C(=O)c2ccccc2C1=O)c1ccccc1 | . | -15 | 22
COCc1cc(C)nc(OCC(=O)N/N=C\c2cc(Br)cc(I)c2O)c1C#N | 1 | -1 | 0
O=C(O)c1ccc(Cl)s1 | . | -1 | 3
CCC(=O)C(C#N)c1nnc(-c2ccccc2)s1 (stereo unspecified) | . | 56* | 8
SMILES | mcGAS lum | hcGAS lum | NPYLR7 agonist
COCC1(C(=O)NCc2noc(-c3cccs3)n2)CCC1 | . | -4 | 13
O=c1nc2n3ccc(-c4ccncc4)cc3ncc-2s1 | -2 | -2 | 55*
Cc1ccc2nc(-c3cccc(Cl)c3)c(NC(C)(C)C)n2c1 | -7 | -3 | 5
COc1cccc(CN2C(=O)c3cccc(N)c3C2=O)c1 | . | -8 | 43*
O=C(O)c1cc2cc(Cl)ccc2[nH]1 | 9 | 6 | -7
CN(CC(O)COCc1ccc2c(c1)OCO2)c1ncc(C(F)(F)F)cc1Cl (stereo unspecified) | . | 6 | -1
CCOC(=O)C1=C(C)NC(C)=C(C(=O)OCC)C1c1cc(Cl)ccc1OC(F)F | -3 | -6 | 50*
CSc1ccc(OC(C)C(=O)NCC2CCCN(C)C2)cc1 (stereo unspecified) | -1 | 6 | 1
Cc1ccc2c(n1)[nH]n1c(=O)cc(C)nc21 | . | 43* | 7
O=C1NC(=S)S/C1=C/c1cccc(O)c1 | . | -4 | -2
O=C(c1ccc(CSc2nnc(-c3ccncc3)n2Cc2ccccc2)cc1)N1CCN(c2ccccc2F)CC1 | -8 | -1 | 28
O=C(CCl)N1CCN(c2ccc(O)cc2)CC1 | 11 | 4 | -8
COc1ccc(CN2COc3ccc4c(c3C2)O/C(=C\c2ccncc2)C4=O)cc1 | -6 | -7 | 23
CC(=O)Nc1ccc2c3c(cccc13)C(=O)N(c1ccccc1)C2=O | -5 | -6 | -1
CSCCC(C(=O)O)N1C(=O)/C(=C/c2ccc(O)cc2)SC1=S (stereo unspecified) | 1 | -2 | 74*
CCOC(=O)C1=C(CC)NC2=C(C(=O)CCC2)C1c1ccccc1OCc1ccccc1 (stereo unspecified) | -8 | -4 | -4
O=C1N=c2ccccc2=C1c1sc(=S)n(-c2ccccc2)c1O | -5 | -5 | -10
CCN1C(=CC=Cc2sc3ccccc3[n+]2CC)Sc2ccccc21 | . | -49 | -12
CC(C)Oc1ccc(Cl)cc1C(N)=O | . | -1 | 6
COc1cc(-c2nc3n(n2)C(c2ccc(O)cc2)C(C(N)=O)=C(C)N3)cc(OC)c1OC (stereo unspecified) | . | -1 | 51*
CC(NCC1CCC1)c1ccccc1 (stereo unspecified) | . | -3 | -7
CN(C)Cc1ccccc1Cc1ccccc1 | . | -3 | 2
COCCCN(CC(=O)N1CCc2sccc2C1c1ccc(C)cc1)C(=O)c1cc(OC)cc(OC)c1 (stereo unspecified) | -2 | -3 | 4
O=C(NCc1n[nH]c(=S)n1-c1ccccc1Cl)c1ccccc1 | -10 | -2 | -1
Cc1ccc2nc(Cn3cnc4c(Cl)cc(Cl)cc4c3=O)cc(=O)n2c1 | . | -4 | 61*
SMILES | mcGAS lum | hcGAS lum | NPYLR7 agonist
Cn1ccc(NC(=O)N2CCCC3(CCCCCC3)C2)n1 | . | -8 | 7
CCOC(=O)N1CCc2c(sc(NC(=O)C(C)C)c2-c2nc3ccccc3s2)C1 | . | -4 | 5
CC(C)(NC(=O)c1cccs1)C(=O)NC1CCN(Cc2ccccc2)C1 (stereo unspecified) | . | -1 | 13
Cc1cc(O)c(CN2CCN(C)CC2)c2c1C(=O)/C(=C/c1cccs1)O2 | -6 | -2 | 49*
Nc1nc(Cl)nc2c1ncn2[C@@H]1O[C@H](COP(=O)(O)OP(=O)(O)OP(=O)(O)O)[C@H](O)C1O (stereo partly specified) | 9 | 2 | 129*
O=C1N=c2ccccc2=C1c1sc(=O)[nH]c1O | 63* | 6 | -8
Nc1c(C=C2C=CC(=O)C=C2)c(=O)nc2sc(-c3ccccc3)nn12 | . | 11 | 0
C[C@H]1O[C@H](O[C@@H]2[C@@H](O[C@H]3CC[C@@]4(C)C(CC[C@]5(C)C4CC=C4[C@@H]6CC(C)(C)CC[C@]6(C(=O)O)CC[C@]45C)[C@]3(C)CO)OC[C@@H](O)[C@H]2O)[C@@H](O)[C@H](O)[C@@H]1O (stereo partly specified) | . | 1 | 53*
CC(C)(Cc1ccc(F)cc1)NC(=O)c1cccnc1Oc1ccc(Cl)cc1 | -4 | -4 | -3
CCn1cc(C(CC(=O)NCc2ccc3c(c2)OCO3)c2cc(OC)cc(OC)c2)c2ccccc21 (stereo unspecified) | 1 | 3 | 3
N#CC1C(=N)Oc2cc(O)ccc2C1c1ccc(Br)cc1 (stereo unspecified) | . | -2 | 0
C=CCn1c(SCC(=O)N2CCCC2)nnc1-c1cc(OC)cc(OC)c1 | -6 | -6 | -2
FC(F)(F)c1c[nH]c(=S)c(Cl)c1 | -7 | -5 | 8
Cc1ccc(C2=NN(C(=O)CN3CCC4(CC3)OCCO4)C(c3cccc(F)c3)C2)c(C)c1 (stereo unspecified) | -4 | -4 | -1
CCN=c1cc2oc3cc(NCC)c(C)cc3c(-c3ccccc3C(=O)OCC)c-2cc1C | -20 | -29 | 159*
O=C1/C(=C/c2cc3ccccc3o2)Oc2cc(O)ccc21 | . | -11 | 49*
Cc1nc(Nc2ccc(NC(=O)C(C)C)cc2)cc(OC(C)C)n1 | -8 | -8 | 10
COc1cc(C=C(C#N)S(=O)(=O)c2ccc(Cl)cc2)cc(Cl)c1O | . | -1 | 118*
Cc1nc(COc2ccc(C(=O)NC3CCCCCCC3)cc2)no1 | . | -8 | 3
